About 79,000 compounds went through this panel and 15% of them were active in at least one assay; those are over-represented in the sample as a whole. A number with no mark means an inactive call. The source made the active and inactive calls. No stated cut-off is given here; in the data, active means growth inhibition above about 70%; inactive means the rest.
Assay: NCI Yeast Anticancer Drug Screen. Data for the cln2 rad14 strain (AID 165);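 further: 0% = growth equal to vehicle treated cultures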
Conditions: S. cerevisiae cln2 rad14 strain, at 50.0 µM, hits give high values
Outline: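 Test compounds were added to cln2 rad14 yeast cultures; inhibition of growth was then determined by comparison with vehicle treatment.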

SMILES	growth inhibition
c1ccc2nc3ccccc3nc2c1	41.8%
O=C(NCCCl)Nc1c2ccccc2nc2ccccc12	31.4%
CC1=C2CCC3C(CCC4(C)C(C(C)CCCC(C)C)CCC34)C2(C)CCC1=O (stereo not drawn)	18.4%
Cc1cccc(Cl)c1NC(=O)/C=C/c1ccccc1	-1.6%
O=C1/C(=C/c2ccc(Cl)cc2)CSC/C1=C\c1ccc(Cl)cc1	-2.2%
CCOC(=O)c1c(N)sc2c1CCCCC2	27.6%
CC(C)NC(=O)O/N=C1\CCC2[C@@H]3CC=C4C[C@@H](OC(=O)NC(C)C)CC[C@]4(C)C3CC[C@]12C (stereo partly drawn)	81.2% (active)
COc1ccc2c(c1)c(=O)c1c(NCCN(C)C)ccc3nnn2c31	18.9%
CCCC(=O)N(C(=O)CCC)C1=C(Cl)C(=O)c2ccccc2C1=O	74.2% (active)
CN(C)C1C=CCC(c2ccccc2)C1[N+](=O)[O-] (stereo not drawn)	92.3% (active)
CC(=O)NC1C(=O)CC(c2ccccc2)N(C)C1c1ccccc1 (stereo not drawn)	36.1%
CCCCC#CCCOC(=O)C#CCCCC	92% (active)
CC1C[C@]2(C)C(=S)Nc3ccccc3[C@@H]2Nc2ccccc21 (stereo partly drawn)	19.8%
O=[N+]([O-])/C=C/c1c[nH]c2c1ccc1ccccc12	89% (active)
CCC[CH2][Sn]([S][Sn]([CH2]CCC)([c]1ccccc1)[c]1ccccc1)([c]1ccccc1)[c]1ccccc1	98% (active)
CCN(CC)CCCCNc1ccc(Cl)cc1	-9.2%
C[n+]1c(/C=C\c2ccccc2)sc2ccccc21	74.8% (active)
Cc1nnc2nc3c(nn12)c1ccccc1n3C	75.8% (active)
CS(=O)c1cc(=O)c2ccccc2s1 (stereo not drawn)	84.4% (active)
COC(=O)C1=C(C)NC(C)=C(C(=O)OC)C1c1ccc(NCc2ccccc2)c([N+](=O)[O-])c1	0.55%

SMILES	growth inhibition
C/C(=N/NC(=S)Nc1ccccc1Cl)c1ccccn1	78.3% (active)
Nc1ccccc1Sc1ccc(C(F)(F)F)cc1[N+](=O)[O-]	94.7% (active)
COc1ccc2nc(-c3ccc(Cl)cc3)[nH]c2c1	-4%
Cc1c(C)c(C)c(C(=O)c2ccccc2C(=O)NCCSC(C)(C)C)c(C)c1C	76.6% (active)
COC(=O)C(=O)C(C(=O)Nc1cccc(C)c1C)C1Sc2ccccc2NC1=O (stereo not drawn)	52.8%
Cc1nc2c(O)c3c(c(O)c2nc1C)C1C=CC3CC1	14.2%
C[C@]12CCC(=O)C=C1CC[C@@H]1[C@@H]2[C@@H](O)C[C@@]2(C)[C@H]1CC[C@]2(O)C(=O)COC(=O)CCC1CCCC1	82.7% (active)
CC(=O)OCCc1ccc(CCc2ccccc2)cc1	-31.6%
COc1cc2c(cc1OC)C(=O)C(C)(c1ccccc1)NC2 (stereo not drawn)	99.5% (active)
CCCCCCC(/C=C/c1c(Cl)cccc1Cl)=N\O	69.1%
O=C1OC(c2ccc(O)cc2)=C(c2ccccc2)C1c1ccccc1 (stereo not drawn)	99.5% (active)
c1cc[c]([Ge]([O]c2cccc3cccnc23)([c]2ccccc2)[c]2ccccc2)cc1	45.5%
CCCCCCCCCCCCCCCCCCOP(=O)([O-])OCC[N+](C)(C)C	89.5% (active)
Cc1noc(NS(=O)(=O)c2ccc(NCc3c4ccccc4nc4cc(Cl)ccc34)cc2)c1C	98.2% (active)
CCC(=NCCCCCCN=C(CC)c1cc(C)cc([N+](=O)[O-])c1O)c1cc(C)cc([N+](=O)[O-])c1O.[Fe]	70.5% (active)
O=C(O)c1ccc([N+](=O)[O-])cc1.[Ag]	98.9% (active)
O=C1C(=O)c2ccccc2C(O)=C1C(c1ccccc1)c1ccccc1	58.2%
CC(=O)SC1C(=O)N(C)C(SC(C)=O)C(=O)N1C (stereo not drawn)	95% (active)
COc1ccc2c(c1)CN([C@@H](C)[C@H]1CC[C@H]3[C@@H]4CC[C@H]5C[C@@H](O)CC[C@]5(C)[C@H]4CC[C@]13C)CO2	98.2% (active)

Assay: NCI Yeast Anticancer Drug Screen. Data for the bub3 strain (AID 167)
Conditions: S. cerevisiae bub3 mutant strain, at 5.0 µM (retest, dose inferred, filed as 0.5), hits give high values
Outline: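 Mutant yeast screening strain plus compound; vehicle-treated cultures serve as the 0% inhibition reference.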

SMILES	growth inhibition
c1ccc2nc3ccccc3nc2c1	-1%
O=C(NCCCl)Nc1c2ccccc2nc2ccccc12	-1%
CC1=C2CCC3C(CCC4(C)C(C(C)CCCC(C)C)CCC34)C2(C)CCC1=O (stereo not drawn)	1%
Cc1cccc(Cl)c1NC(=O)/C=C/c1ccccc1	27%
O=C1/C(=C/c2ccc(Cl)cc2)CSC/C1=C\c1ccc(Cl)cc1	25%
CCOC(=O)c1c(N)sc2c1CCCCC2	-71%
CC(C)NC(=O)O/N=C1\CCC2[C@@H]3CC=C4C[C@@H](OC(=O)NC(C)C)CC[C@]4(C)C3CC[C@]12C (stereo partly drawn)	83% (active)
COc1ccc2c(c1)c(=O)c1c(NCCN(C)C)ccc3nnn2c31	-4%
CCCC(=O)N(C(=O)CCC)C1=C(Cl)C(=O)c2ccccc2C1=O	91% (active)
CN(C)C1C=CCC(c2ccccc2)C1[N+](=O)[O-] (stereo not drawn)	1%
CC(=O)NC1C(=O)CC(c2ccccc2)N(C)C1c1ccccc1 (stereo not drawn)	2%
CCCCC#CCCOC(=O)C#CCCCC	3%
CC1C[C@]2(C)C(=S)Nc3ccccc3[C@@H]2Nc2ccccc21 (stereo partly drawn)	24%
O=[N+]([O-])/C=C/c1c[nH]c2c1ccc1ccccc12	88% (active)
CCC[CH2][Sn]([S][Sn]([CH2]CCC)([c]1ccccc1)[c]1ccccc1)([c]1ccccc1)[c]1ccccc1	98% (active)
CCN(CC)CCCCNc1ccc(Cl)cc1	-1%
C[n+]1c(/C=C\c2ccccc2)sc2ccccc21	7%
Cc1nnc2nc3c(nn12)c1ccccc1n3C	-64%
CS(=O)c1cc(=O)c2ccccc2s1 (stereo not drawn)	0%
COC(=O)C1=C(C)NC(C)=C(C(=O)OC)C1c1ccc(NCc2ccccc2)c([N+](=O)[O-])c1	1%

SMILES	growth inhibition
C/C(=N/NC(=S)Nc1ccccc1Cl)c1ccccn1	-37%
Nc1ccccc1Sc1ccc(C(F)(F)F)cc1[N+](=O)[O-]	6%
COc1ccc2nc(-c3ccc(Cl)cc3)[nH]c2c1	3%
Cc1c(C)c(C)c(C(=O)c2ccccc2C(=O)NCCSC(C)(C)C)c(C)c1C	44%
COC(=O)C(=O)C(C(=O)Nc1cccc(C)c1C)C1Sc2ccccc2NC1=O (stereo not drawn)	65%
Cc1nc2c(O)c3c(c(O)c2nc1C)C1C=CC3CC1	39%
C[C@]12CCC(=O)C=C1CC[C@@H]1[C@@H]2[C@@H](O)C[C@@]2(C)[C@H]1CC[C@]2(O)C(=O)COC(=O)CCC1CCCC1	51%
CC(=O)OCCc1ccc(CCc2ccccc2)cc1	8%
COc1cc2c(cc1OC)C(=O)C(C)(c1ccccc1)NC2 (stereo not drawn)	2%
CCCCCCC(/C=C/c1c(Cl)cccc1Cl)=N\O	-4%
O=C1OC(c2ccc(O)cc2)=C(c2ccccc2)C1c1ccccc1 (stereo not drawn)	2%
c1cc[c]([Ge]([O]c2cccc3cccnc23)([c]2ccccc2)[c]2ccccc2)cc1	7%
CCCCCCCCCCCCCCCCCCOP(=O)([O-])OCC[N+](C)(C)C	7%
Cc1noc(NS(=O)(=O)c2ccc(NCc3c4ccccc4nc4cc(Cl)ccc34)cc2)c1C	9%
CCC(=NCCCCCCN=C(CC)c1cc(C)cc([N+](=O)[O-])c1O)c1cc(C)cc([N+](=O)[O-])c1O.[Fe]	-1%
O=C(O)c1ccc([N+](=O)[O-])cc1.[Ag]	99% (active)
O=C1C(=O)c2ccccc2C(O)=C1C(c1ccccc1)c1ccccc1	18%
CC(=O)SC1C(=O)N(C)C(SC(C)=O)C(=O)N1C (stereo not drawn)	0%
COc1ccc2c(c1)CN([C@@H](C)[C@H]1CC[C@H]3[C@@H]4CC[C@H]5C[C@@H](O)CC[C@]5(C)[C@H]4CC[C@]13C)CO2	91% (active)

Source: PubChem BioAssay (NCI)
